Pf Dd2 inh = Plasmodium falciparum Dd2 growth inhibition | 120,000 compounds, 4.3% hits | AID 1347417 | P. falciparum Dd2 growth, SYBR Green, 72 h | Potency, µM (top dose mostly 28.9 µM), for inactives: top-dose activity, negative = inhibition, actives largely listed as inhibitors; active = well fitted inhibition curve with a large enough effect;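 also: plate controls were DMSO vehicle for no effect and reference drug for full effect; nearly all actives have a fitted effect of over 65% in size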
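Readout: SYBR Green fluorescence, 485 nm excitation, 535 nm emission, after ~16 h lysis at 37C. Before that, Dd2-infected red cells (2.5% hematocrit) grew 72 h with compound, 29 uM top final concentration.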
An asterisk follows results filed as active; i = inactive; [ ] = remark or other dose. Shown is part of a subset that was picked to be rich in hits. Potency is read from the fitted curve at half-maximal effect.

SMILES	Pf Dd2 inh
c1ccc(-c2n[nH]c(CC3CCNC3)n2)cc1 (configuration not stated)	12%
Cc1cc(C)cc(-n2c(SCC(=O)Nc3ccc4c(c3)OCO4)nc3c([nH]c4ccccc43)c2=O)c1	-16%
Cc1nc(-c2ccccc2)n(Cc2cc(=O)n3ccccc3n2)c(=O)c1CCO	-15%
Cc1nc(C)c(CC(=O)NC2CC(c3cc(=O)[nH]cn3)C2)s1 (configuration not stated)	-4%
CCCNC(=O)c1ccc(S(=O)(=O)NCC2(O)CCCNC2)cc1 (configuration not stated)	-11%
O=C(Cc1ccccc1)N1CCC(c2n[nH]c(=O)n2Cc2ccc(F)cc2)CC1	i
COCC(=O)N[C@@H]1CN(CC2CC2)CC[C@@H]1c1nc(C)no1	i[5.79 µM]
CN1C[C@H](C(=O)Nc2nccs2)C[C@H]1c1cccc(C(F)(F)F)c1	2.8µM*
CCCN(CC1CCOC1)S(=O)(=O)c1ccc2c(c1)OCCO2 (configuration not stated)	20%[5.79 µM]
CCN(CC)C(=O)c1cc2c(s1)CCC(C(=O)NC)C2 (configuration not stated)	38%
O=C(c1ccc(Cl)cc1)N1CCC(n2c(=O)[nH]c3ccccc32)CC1	17%
O=C1NCCCCCN(Cc2cccnc2)[C@@H]2CN(C(=O)Nc3ccccc3F)CC[C@@H]12	-9%
COc1ccc(NC(=O)c2cnc3c(c2)N(C(=O)Cc2cccc(C(F)(F)F)c2)CCC3)cn1	-25%
CCc1ccc(OCC(=O)NCC(c2ccc(OC)cc2)N2CCOCC2)cc1 (configuration not stated)	3.2µM*
NC(=O)[C@@H]1CN(C(=O)CCn2cccn2)C[C@H]1COc1ccccc1	-7%
CN(C)CCN(C)[C@@H]1[C@H](O)[C@H](CO)O[C@@H]1CNC(=O)c1cccc(F)c1	-3%
COc1ccc(CNC(=O)CC[C@H]2CNC(=O)[C@@H]3[C@@H](CCN3Cc3ccc(F)cc3)N2C)cc1	1%
O=C(C1CC1)N1CC2(CCCN2Cc2cccnc2)Cc2ccccc21 (configuration not stated)	10µM*
O=C(Cn1ncc2c3ccccc3n(Cc3ccc(Cl)cc3)c2c1=O)NCc1ccccn1	-22%
O=C(NCc1ccncc1)c1ccc2c(c1)OCCN(c1cccc(OC(F)(F)F)c1)C2	i
C#CCNC(=O)c1nc(C(C)(C)C)c2ccccn12	-2%[44.1 µM]
Cc1noc(C)c1CC(=O)N1CCCC(c2noc(COc3ccccc3)n2)C1 (configuration not stated)	-10%
C[S+](=O)([O-])N1CC2(Cc3ccccc31)CN([S+](=O)([O-])c1cccs1)C2	-30%
CCCOC(=O)N1CCC(C(=O)Nc2cccc(-c3cccc(F)c3)c2)CC1	-14%
Cc1nonc1OCCNC(=O)C1CCC(=O)N(CCN2CCOCC2)C1 (configuration not stated)	17%
SMILES	Pf Dd2 inh
COc1ccc(-c2nc3ccccc3n3c(-c4cccc(C)c4)c4c(=O)n(C)c(=O)n(C)c4c23)cc1OC	11µM*
CNC(=O)c1ccc2c(c1)C1(CCN(CC3CC3)C1)CN2Cc1ccccc1 (configuration not stated)	79%[44.1 µM]
Cc1ccc(CC(=O)N2CC(c3nnc(-c4ccc(C)cc4)o3)C3(CCOCC3)C2)cc1 (configuration not stated)	i
Cc1cc(=O)n(Cc2ccccc2)c2c1c(C)nn2-c1ccccc1	7%
Cc1ncc2c(c1CNC(=O)c1cccc(OC(F)F)c1)CCNC2	-12%
Cc1ccccc1S(=O)(=O)N1CCCC(Cc2noc(-c3cccnc3)n2)C1 (configuration not stated)	-12%
O=C(c1c(OCC2CC2)cc(=O)n2c1CCOCC2)N1CCN(c2ncccn2)CC1	10%
O=C(NCC1CN(C(=O)Cc2ccc(C(F)(F)F)cc2)CC12CN(c1ccccc1)C2)c1ccccc1 (configuration not stated)	i
O=C(CC1COCCN1)N1CCC2(CCC(=O)N(CCc3ccncc3)C2)CC1 (configuration not stated)	5%
COCCn1c(=O)[nH]c2cccnc21	-7%[44.1 µM]
Cc1ccc(NC(=O)N2CCN(c3nnnn3-c3ccccc3)CC2)cc1F	-29%
COc1ccc(C(=O)N2CCc3nc(C4CC4)nc(-c4ccc(Cl)cc4)c3CC2)cc1	10µM*
COc1cccc(-c2cnc([C@@H]3COCCN3C3CCOCC3)[nH]2)c1	22%[44.1 µM]
COCC(=O)NC[C@H]1CCN(Cc2cccc(C#N)c2)C[C@H]1N(C)C	-14%
CCN(CC)Cc1ccc2c(c1)CN(C(=O)N(CC)CC)CCO2	-15%
COC(=O)C1=C(C)NC(=O)NC1c1ccc(O)cc1 (configuration not stated)	-7%
CC(C)c1ccc(NC(=O)c2ccc3c(c2)CCCN3S(C)(=O)=O)cc1	-3%
C=CCC1(CO)CCCN(CCOc2ccc(C)cc2Cl)C1 (configuration not stated)	8.9µM*
CC(C)c1noc(CC2CCN(C(=O)c3cccc(N(C)C)c3)CC2)n1	-38%
C#CCNC(=O)C1CCc2nnc(-c3ccc(Cl)nc3)n21 (configuration not stated)	33%
O=C(Nc1ccccc1Cl)N1CCC2(CC1)Oc1ccccc1C(=O)N2Cc1ccc(F)cc1	14µM*
O=C(C1CC(=O)N(c2n[nH]c3cccc(F)c23)C1)N1CCN(c2ccc(F)cc2)CC1 (configuration not stated)	-21%
Cc1cn2nc(C(=O)N3CCC(NC(=O)Cc4ccc(Cl)cc4)CC3)cc2c(=O)[nH]1	2.5µM*
Cc1ccc(CNC(=O)N2CCCC(CN3CCCC3)CC2)cc1 (configuration not stated)	4.5µM*
Cc1csc(NC(=O)c2cnc3c(c2)N(C(=O)Cc2ccc(C(C)C)cc2)CCC3)n1	7.1µM*
SMILES	Pf Dd2 inh
Cc1nc(NCCNS(C)(=O)=O)cc(C2CC(O)C2)n1 (configuration not stated)	i
CCC(C)NC(=O)C1COC2(CCN(C(=O)c3cccc(OC)c3)CC2)N1C(=O)c1ccccc1C (configuration not stated)	-17%
CCn1c2c(c(=O)n3ncc(C(=O)N4CCN(c5ccc(C(C)=O)cc5)CC4)c13)CN(Cc1ccc(OC)cc1)CC2	10µM*
COCc1nncn1C1CCN(S(=O)(=O)c2ccc(OC)cc2)CC1	-24%
CCOc1ccc(Nc2sc(C(=O)c3cccc(OC)c3)c(N)c2S(=O)(=O)c2ccccc2)cc1	i
NC(=O)CN1C(=O)C2(SCC(=O)N2c2cccc(F)c2)c2ccccc21 (configuration not stated)	13%
CN(C)c1ccc2ncc(Nc3cccc(C(F)(F)F)c3)n2n1	i
CC1CCN(S(=O)(=O)c2ccc3nc(Nc4cccc(C(F)(F)F)c4)ccc3c2)CC1	4.5µM*
COc1cc(C(=O)Nc2ccc3nc(SCc4ccccc4)sc3c2)cc(OC)c1OC	i
CCOc1ccccc1C1C(C(N)=O)=C(C)Nc2nc(-c3ccccc3Cl)nn21 (configuration not stated)	-8%
COCCNC(=O)c1c(C)oc2c1CN(Cc1cccc(F)c1)CC2	5µM*
O=[S+]([O-])(C1CC1)N1C2CCC1CN(c1ccc(C(F)(F)F)cc1)C2	5%
CCN(Cc1ccccc1)Cc1c(O)ccc2c(=O)c(-c3ccccc3Cl)c(C(F)(F)F)oc12	8.9µM*
Cc1cnc(C(=O)NC2C[C@H]3CC[C@@H](C2)N3C(=O)CCc2ccccc2)cn1 (some centres not stated)	i
COc1ccc(CNC(=O)C2CCN(Cc3nc(-c4ccc(OC)c(OC)c4)oc3C)CC2)cc1	-26%
O=C(c1ccc2c(c1)N(Cc1ccc(F)cc1)C(=O)c1ccccc1S2(=O)=O)N1CCN(Cc2ccccc2)CC1	i
CN1c2cc(C(=O)N3CCN(C4CCCCC4)CC3)ccc2C(=O)N2CCCCC21 (configuration not stated)	-9%
